{
  "source": "PubChem BioAssay",
  "data": [
    {"biological_target": "Streptavidin (Streptomyces avidinii) (UniProt P22629)", "sequence (P22629 whole entry, looked up)": "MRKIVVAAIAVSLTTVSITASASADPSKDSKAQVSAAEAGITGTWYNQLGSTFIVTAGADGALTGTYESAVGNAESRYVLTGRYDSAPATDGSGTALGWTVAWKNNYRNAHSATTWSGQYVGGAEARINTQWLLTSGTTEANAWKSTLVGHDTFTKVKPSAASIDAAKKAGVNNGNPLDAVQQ", "assay": "streptavidin binders on small-molecule microarray, primary screen, artefact control for SMM compound annotation, biophysical, 635/667 nm fluorescence (AID 1147);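 further: signal reflects streptavidin binding to arrayed compounds as a control protein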", "settings": "streptavidin binding, higher = more signal", "values": [
      {"smiles": "CS(=O)(=O)CCOC(=O)C1=CC(c2ccc(CO)cc2)=CC(C2CC2)N(Cc2cc3c(cc2Br)OCO3)C=C1C(=O)OCCS(C)(=O)=O", "note": "(stereo not given)", "composite z-score": 1.54},
      {"smiles": "C=CCOC(=O)[C@H]1[C@@H]2C(=O)O[C@@H](c3ccccc3)[C@@H](c3ccccc3)N2[C@@H](c2ccc(OCCOC(=O)[C@@H]3C[C@@H]4C(=O)N5CCC[C@H]5C(=O)N4[C@@H]3c3ccc(O)cc3)cc2)[C@]12C(=O)Nc1ccccc12", "composite z-score": -0.244},
      {"smiles": "O=C1O[C@@H](c2ccccc2)[C@@H](c2ccccc2)N2[C@@H](c3ccccc3OCCO)[C@]3(C(=O)Nc4ccc(C#CC5(O)CCCCCC5)cc43)[C@@H](C(=O)Nc3nc4ccccc4s3)[C@H]12", "composite z-score": 1.22},
      {"smiles": "COCC(=C=CC[C@@H](O)c1ccc(CO)o1)CCO", "composite z-score": -0.618},
      {"smiles": "CC(C)CNC(=O)[C@@H]1c2ccccc2C(=O)N(Cc2cc(C(F)(F)F)cc(C(F)(F)F)c2)[C@H]1c1ccc(CO)cc1", "composite z-score": -0.674},
      {"smiles": "C=CCOC(=O)[C@H]1[C@@H]2C(=O)O[C@@H](c3ccccc3)[C@@H](c3ccccc3)N2[C@@H](c2ccc(OCCOC(=O)[C@@H]3C[C@@H]4C(=O)NCC(=O)N4[C@@H]3c3ccc(O)cc3)cc2)[C@]12C(=O)Nc1ccccc12", "composite z-score": -0.0156},
      {"smiles": "COC(=O)[C@@]1(Cc2ccccc2)[C@H]2c3cc(C(=O)N4CCCC4)n(C)c3C[C@H]2CN1C(=O)c1ccccc1", "composite z-score": 1.64},
      {"smiles": "CC(C)Cc1ccc(CN2CC[C@@H](NS(=O)(=O)c3ccccc3)C2)cc1", "composite z-score": -0.369},
      {"smiles": "CC(=O)Nc1cc(Br)ccc1C(=O)O", "composite z-score": 0.254},
      {"smiles": "COC(=O)[C@@]1(Cc2ccccc2N=[N+]=[N-])COC(c2ccc(OCCCO)cc2)=N1", "composite z-score": 0.175}
    ]}
  ]
}
